# Measured values reported in PMC7862700, “An all-to-all approach to the identification of sequence-specific readers for epigenetic DNA modifications on cytosine”.
# Legend:
# Test in all cases: DAPPL (digital affinity profiling via proximity ligation, sequencing); 10 mM Tris-HCl pH 7.5, 50 mM NaCl, 1 mM DTT, 4% glycerol, room temperature, 30 min; GST-TFs on glutathione beads, 16-mer random dsDNA library, 0.1% formaldehyde crosslink after washing; high values mean tight binding
# FLI1 = molecular target: T1, FLI1 (Homo sapiens, UniProt Q01543 1-452); settings: protein: recombinant; tags: N-terminal GST; dsDNA, one strand shown
# T1 sequence: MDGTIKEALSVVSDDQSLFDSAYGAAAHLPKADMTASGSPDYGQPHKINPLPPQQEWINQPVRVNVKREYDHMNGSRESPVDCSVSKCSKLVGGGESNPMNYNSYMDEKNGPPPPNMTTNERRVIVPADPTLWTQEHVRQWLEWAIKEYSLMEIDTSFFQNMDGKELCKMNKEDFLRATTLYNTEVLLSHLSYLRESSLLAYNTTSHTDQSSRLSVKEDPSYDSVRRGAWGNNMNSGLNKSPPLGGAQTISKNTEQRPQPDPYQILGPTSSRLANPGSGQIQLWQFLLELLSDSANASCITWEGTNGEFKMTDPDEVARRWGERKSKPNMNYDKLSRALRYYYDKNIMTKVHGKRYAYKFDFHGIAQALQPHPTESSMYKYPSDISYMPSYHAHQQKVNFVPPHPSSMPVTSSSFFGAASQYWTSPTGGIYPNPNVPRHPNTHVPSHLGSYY
# Outline: (§1)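 Beads coated with glutathione captured GST-fused human transcription factors that had been expressed in yeast, and the factors were then given DNA barcodes and pooled with a tag-only sample. The pools were incubated with 200 nmole of a random double-stranded 16-mer DNA library in Tris/NaCl/DTT/glycerol buffer for 30 min at room temperature, washed, crosslinked with 0.1% formaldehyde and proximity-ligated with BsaI/T4 ligase at 37 °C for 1 h. PCR amplification and Illumina NextSeq500 sequencing came last. Binding signal is each hexamer's read frequency for a factor divided by its frequency for the tag-only sample.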
# ELK1 = molecular target: T2, ELK1 (Homo sapiens, UniProt P19419 1-428); settings: protein: recombinant; tags: N-terminal GST; dsDNA, one strand shown
# T2 sequence: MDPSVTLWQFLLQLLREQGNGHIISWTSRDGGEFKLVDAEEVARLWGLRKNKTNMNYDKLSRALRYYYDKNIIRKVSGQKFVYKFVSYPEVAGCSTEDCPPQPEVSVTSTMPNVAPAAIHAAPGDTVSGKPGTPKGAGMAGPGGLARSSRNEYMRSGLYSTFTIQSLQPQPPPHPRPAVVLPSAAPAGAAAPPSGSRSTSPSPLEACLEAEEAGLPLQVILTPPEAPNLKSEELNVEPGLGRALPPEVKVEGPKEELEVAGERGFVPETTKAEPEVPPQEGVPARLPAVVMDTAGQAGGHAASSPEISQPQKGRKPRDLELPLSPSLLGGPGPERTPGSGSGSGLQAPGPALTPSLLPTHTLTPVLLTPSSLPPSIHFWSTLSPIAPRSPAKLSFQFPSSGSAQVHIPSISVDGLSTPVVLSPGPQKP
# Outline: as §1
# GABPA = molecular target: T3, GABPA (Homo sapiens, UniProt Q06546 1-454); settings: protein: recombinant; tags: N-terminal GST; dsDNA, one strand shown
# T3 sequence: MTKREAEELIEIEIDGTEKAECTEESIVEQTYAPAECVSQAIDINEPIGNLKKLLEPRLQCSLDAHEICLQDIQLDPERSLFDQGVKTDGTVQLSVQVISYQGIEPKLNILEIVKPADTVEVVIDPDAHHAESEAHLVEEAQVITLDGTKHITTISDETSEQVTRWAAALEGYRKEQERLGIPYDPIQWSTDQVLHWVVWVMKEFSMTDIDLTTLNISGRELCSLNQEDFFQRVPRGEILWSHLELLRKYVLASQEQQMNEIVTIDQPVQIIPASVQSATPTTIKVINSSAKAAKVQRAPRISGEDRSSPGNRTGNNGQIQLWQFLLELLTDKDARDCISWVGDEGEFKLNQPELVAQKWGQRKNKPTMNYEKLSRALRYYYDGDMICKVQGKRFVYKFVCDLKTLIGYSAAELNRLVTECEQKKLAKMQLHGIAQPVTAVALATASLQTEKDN
# Outline: as §1
# ERG = molecular target: T4, ERG (Homo sapiens, UniProt P11308 1-479); settings: protein: recombinant; tags: N-terminal GST; dsDNA, one strand shown
# T4 sequence: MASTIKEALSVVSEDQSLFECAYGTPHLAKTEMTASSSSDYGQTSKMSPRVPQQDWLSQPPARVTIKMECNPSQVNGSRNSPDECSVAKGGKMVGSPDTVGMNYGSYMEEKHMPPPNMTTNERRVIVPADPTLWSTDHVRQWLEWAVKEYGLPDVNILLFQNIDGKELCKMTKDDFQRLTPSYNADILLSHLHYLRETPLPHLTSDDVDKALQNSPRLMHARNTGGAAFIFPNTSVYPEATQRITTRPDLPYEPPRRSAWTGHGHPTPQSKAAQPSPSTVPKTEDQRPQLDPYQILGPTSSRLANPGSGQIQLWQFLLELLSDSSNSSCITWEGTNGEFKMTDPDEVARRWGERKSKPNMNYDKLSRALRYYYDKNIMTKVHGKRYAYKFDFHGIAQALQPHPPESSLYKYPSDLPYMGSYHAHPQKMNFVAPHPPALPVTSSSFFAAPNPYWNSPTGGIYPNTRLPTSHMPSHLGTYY
# Outline: as §1
# ELF1 = ELF1 (Homo sapiens, UniProt P32519 1-619); settings: protein: recombinant; tags: N-terminal GST; dsDNA, one strand shown
# Outline: as §1
# EHF = molecular target: T5, EHF (Homo sapiens, UniProt Q9NZC4 1-300); settings: protein: recombinant; tags: N-terminal GST; dsDNA, one strand shown
# T5 sequence: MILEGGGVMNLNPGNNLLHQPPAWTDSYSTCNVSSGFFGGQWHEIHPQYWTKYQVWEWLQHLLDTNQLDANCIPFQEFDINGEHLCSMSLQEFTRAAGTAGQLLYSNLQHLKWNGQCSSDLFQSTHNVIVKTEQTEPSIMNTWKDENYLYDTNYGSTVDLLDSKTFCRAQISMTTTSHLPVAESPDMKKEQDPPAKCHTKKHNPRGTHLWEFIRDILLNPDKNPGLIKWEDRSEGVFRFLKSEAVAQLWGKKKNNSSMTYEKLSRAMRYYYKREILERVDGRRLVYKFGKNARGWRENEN
# Outline: as §1
# SPI1 = SPI1 (Homo sapiens, UniProt P17947 1-270); settings: protein: recombinant; tags: N-terminal GST; dsDNA, one strand shown
# Outline: as §1
# SPIB = SPIB (Homo sapiens, UniProt Q01892 1-262); settings: protein: recombinant; tags: N-terminal GST; dsDNA, one strand shown
# Outline: as §1
# ELK3 = molecular target: T6, ELK3 (Homo sapiens, UniProt P41970 1-407); settings: protein: recombinant; tags: N-terminal GST; dsDNA, one strand shown
# T6 sequence: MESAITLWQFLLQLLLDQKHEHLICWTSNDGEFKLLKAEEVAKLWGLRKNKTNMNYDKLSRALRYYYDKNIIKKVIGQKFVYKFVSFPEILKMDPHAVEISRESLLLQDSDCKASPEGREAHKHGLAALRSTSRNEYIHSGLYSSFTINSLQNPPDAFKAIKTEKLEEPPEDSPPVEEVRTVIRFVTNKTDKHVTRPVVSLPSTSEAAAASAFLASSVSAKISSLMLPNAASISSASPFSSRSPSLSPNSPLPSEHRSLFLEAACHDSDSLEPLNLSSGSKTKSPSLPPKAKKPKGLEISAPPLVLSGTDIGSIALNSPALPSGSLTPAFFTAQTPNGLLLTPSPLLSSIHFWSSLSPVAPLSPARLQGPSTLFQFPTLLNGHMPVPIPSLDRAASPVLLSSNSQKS
# Outline: as §1
# FEV = molecular target: T7, FEV (Homo sapiens, UniProt Q99581 1-238); settings: protein: recombinant; tags: N-terminal GST; dsDNA, one strand shown
# T7 sequence: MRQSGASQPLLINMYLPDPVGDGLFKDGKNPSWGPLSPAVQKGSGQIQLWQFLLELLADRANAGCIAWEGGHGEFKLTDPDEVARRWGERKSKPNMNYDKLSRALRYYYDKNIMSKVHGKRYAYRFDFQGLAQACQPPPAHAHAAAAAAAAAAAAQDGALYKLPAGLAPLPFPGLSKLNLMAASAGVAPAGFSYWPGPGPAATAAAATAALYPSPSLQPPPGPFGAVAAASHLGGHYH
# Outline: as §1
# ETV5 = ETV5 (Homo sapiens, UniProt P41161 1-510); settings: protein: recombinant; tags: N-terminal GST; dsDNA, one strand shown
# Outline: as §1
# HSF1 = HSF1 (Homo sapiens, UniProt Q00613 1-529); settings: protein: recombinant; tags: N-terminal GST; chain copies: 3; dsDNA, one strand shown
# Outline: as §1
# SPIC = molecular target: T8, SPIC (Homo sapiens, UniProt Q8N5J4 1-248); settings: protein: recombinant; tags: N-terminal GST; dsDNA, one strand shown
# T8 sequence: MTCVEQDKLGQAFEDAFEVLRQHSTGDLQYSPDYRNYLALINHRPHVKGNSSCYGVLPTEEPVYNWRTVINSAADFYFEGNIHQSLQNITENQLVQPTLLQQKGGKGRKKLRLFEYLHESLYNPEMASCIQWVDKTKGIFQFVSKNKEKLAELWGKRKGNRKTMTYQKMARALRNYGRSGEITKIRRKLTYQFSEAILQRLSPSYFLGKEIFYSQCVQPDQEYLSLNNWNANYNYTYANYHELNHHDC
# Outline: as §1
# ELF4 = ELF4 (Homo sapiens, UniProt Q99607 1-663); settings: protein: recombinant; tags: N-terminal GST; dsDNA, one strand shown
# Outline: as §1
# ELK4 = molecular target: T9, ELK4 (Homo sapiens, UniProt P28324-2 1-405); settings: protein: recombinant; tags: N-terminal GST; dsDNA, one strand shown
# T9 sequence: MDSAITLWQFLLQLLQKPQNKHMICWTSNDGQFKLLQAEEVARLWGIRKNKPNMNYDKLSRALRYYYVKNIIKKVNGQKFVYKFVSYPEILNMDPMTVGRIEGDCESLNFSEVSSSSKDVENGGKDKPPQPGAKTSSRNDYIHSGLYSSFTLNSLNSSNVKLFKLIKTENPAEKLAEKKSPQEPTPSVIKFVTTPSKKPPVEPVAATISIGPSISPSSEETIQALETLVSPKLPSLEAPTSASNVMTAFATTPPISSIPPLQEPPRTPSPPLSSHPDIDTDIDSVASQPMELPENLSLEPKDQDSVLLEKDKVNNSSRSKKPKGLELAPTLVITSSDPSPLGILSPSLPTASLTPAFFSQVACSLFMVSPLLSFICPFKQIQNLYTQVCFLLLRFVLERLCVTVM
# Outline: as §1
# ETV2 = molecular target: T10, ETV2 (Homo sapiens, UniProt O00321 1-342); settings: protein: recombinant; tags: N-terminal GST; dsDNA, one strand shown
# T10 sequence: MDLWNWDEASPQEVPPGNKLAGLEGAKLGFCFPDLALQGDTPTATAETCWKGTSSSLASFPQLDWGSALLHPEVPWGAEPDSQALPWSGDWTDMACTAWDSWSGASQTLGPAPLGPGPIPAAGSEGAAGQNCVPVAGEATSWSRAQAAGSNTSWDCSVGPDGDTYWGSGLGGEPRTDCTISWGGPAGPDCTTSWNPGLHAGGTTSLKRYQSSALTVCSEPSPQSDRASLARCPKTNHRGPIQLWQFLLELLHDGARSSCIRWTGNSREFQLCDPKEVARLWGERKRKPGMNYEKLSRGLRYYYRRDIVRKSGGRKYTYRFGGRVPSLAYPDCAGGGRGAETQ
# Outline: as §1
# ELF3 = molecular target: T11, ELF3 (Homo sapiens, UniProt P78545 1-371); settings: protein: recombinant; tags: N-terminal GST; dsDNA, one strand shown
# T11 sequence: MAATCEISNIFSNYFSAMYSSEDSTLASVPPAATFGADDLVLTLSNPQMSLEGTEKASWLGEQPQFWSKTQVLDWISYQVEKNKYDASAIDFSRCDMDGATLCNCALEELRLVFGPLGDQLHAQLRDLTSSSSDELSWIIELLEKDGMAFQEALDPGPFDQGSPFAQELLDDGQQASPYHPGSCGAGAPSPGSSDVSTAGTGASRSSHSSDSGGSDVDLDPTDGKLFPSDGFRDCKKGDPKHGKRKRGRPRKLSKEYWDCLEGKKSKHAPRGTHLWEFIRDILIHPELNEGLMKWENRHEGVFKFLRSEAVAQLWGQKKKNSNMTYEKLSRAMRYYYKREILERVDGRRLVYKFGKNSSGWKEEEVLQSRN
# Outline: as §1
# CRX = CRX (Homo sapiens, UniProt O43186 1-299); settings: protein: recombinant; tags: N-terminal GST; dsDNA, one strand shown
# Outline: as §1
# ETV1 = ETV1 (Homo sapiens, UniProt P50549 1-477); settings: protein: recombinant; tags: N-terminal GST; dsDNA, one strand shown
# Outline: as §1
# ELF1, sequence (P32519 whole entry): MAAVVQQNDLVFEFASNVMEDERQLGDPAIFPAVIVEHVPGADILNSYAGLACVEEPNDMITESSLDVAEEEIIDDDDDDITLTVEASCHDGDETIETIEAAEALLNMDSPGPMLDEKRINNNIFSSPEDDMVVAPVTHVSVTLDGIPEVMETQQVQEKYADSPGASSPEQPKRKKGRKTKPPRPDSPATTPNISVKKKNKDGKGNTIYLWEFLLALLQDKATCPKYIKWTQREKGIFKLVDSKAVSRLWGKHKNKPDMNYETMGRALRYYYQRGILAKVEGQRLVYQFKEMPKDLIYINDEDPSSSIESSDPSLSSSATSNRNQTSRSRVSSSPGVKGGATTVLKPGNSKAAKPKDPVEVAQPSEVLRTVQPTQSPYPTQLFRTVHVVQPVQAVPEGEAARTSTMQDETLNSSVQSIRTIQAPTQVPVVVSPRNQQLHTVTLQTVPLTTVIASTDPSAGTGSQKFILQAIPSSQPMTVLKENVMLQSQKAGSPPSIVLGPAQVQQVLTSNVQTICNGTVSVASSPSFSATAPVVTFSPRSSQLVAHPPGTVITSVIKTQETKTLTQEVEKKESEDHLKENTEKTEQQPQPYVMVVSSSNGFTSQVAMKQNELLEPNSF
# SPIB, sequence (Q01892 whole entry): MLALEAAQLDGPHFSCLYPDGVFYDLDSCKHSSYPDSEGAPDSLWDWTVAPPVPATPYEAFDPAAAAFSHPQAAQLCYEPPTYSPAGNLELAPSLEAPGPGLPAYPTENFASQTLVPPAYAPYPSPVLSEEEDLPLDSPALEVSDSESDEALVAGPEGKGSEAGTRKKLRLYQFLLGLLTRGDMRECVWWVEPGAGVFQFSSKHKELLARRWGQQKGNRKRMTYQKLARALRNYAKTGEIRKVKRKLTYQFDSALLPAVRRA
# ELF4, sequence (Q99607 whole entry): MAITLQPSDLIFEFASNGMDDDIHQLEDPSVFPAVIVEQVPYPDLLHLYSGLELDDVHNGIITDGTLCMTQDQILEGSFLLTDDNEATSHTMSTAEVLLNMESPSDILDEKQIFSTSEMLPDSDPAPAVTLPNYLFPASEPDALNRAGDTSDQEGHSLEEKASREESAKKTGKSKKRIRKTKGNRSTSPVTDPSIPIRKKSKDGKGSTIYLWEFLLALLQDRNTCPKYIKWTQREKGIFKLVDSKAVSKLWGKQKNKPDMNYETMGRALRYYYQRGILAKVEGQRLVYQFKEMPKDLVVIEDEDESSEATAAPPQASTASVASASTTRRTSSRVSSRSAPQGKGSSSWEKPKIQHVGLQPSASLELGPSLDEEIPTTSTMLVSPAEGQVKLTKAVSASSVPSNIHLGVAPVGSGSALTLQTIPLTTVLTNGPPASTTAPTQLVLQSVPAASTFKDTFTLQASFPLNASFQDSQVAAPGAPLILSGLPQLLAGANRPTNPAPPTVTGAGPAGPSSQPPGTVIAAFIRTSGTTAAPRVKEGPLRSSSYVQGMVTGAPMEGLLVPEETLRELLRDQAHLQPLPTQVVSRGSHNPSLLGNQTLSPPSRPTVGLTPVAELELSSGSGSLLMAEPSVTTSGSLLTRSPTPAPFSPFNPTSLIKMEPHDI
# ETV5, sequence (P41161 whole entry): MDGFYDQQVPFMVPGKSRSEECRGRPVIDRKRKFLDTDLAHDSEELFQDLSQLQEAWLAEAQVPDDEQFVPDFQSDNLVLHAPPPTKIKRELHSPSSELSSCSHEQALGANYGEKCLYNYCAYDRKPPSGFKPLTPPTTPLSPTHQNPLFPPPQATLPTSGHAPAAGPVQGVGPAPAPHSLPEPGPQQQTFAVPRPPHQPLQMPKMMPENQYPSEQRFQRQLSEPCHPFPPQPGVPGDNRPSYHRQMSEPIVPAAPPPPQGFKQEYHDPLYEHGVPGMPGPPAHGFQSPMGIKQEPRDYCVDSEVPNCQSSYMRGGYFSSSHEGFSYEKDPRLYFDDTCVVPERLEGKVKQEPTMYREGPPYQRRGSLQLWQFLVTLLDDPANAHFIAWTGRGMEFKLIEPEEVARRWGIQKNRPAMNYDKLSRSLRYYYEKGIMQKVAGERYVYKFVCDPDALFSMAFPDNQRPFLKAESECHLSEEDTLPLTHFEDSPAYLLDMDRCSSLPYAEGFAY
# ETV1, sequence (P50549 whole entry): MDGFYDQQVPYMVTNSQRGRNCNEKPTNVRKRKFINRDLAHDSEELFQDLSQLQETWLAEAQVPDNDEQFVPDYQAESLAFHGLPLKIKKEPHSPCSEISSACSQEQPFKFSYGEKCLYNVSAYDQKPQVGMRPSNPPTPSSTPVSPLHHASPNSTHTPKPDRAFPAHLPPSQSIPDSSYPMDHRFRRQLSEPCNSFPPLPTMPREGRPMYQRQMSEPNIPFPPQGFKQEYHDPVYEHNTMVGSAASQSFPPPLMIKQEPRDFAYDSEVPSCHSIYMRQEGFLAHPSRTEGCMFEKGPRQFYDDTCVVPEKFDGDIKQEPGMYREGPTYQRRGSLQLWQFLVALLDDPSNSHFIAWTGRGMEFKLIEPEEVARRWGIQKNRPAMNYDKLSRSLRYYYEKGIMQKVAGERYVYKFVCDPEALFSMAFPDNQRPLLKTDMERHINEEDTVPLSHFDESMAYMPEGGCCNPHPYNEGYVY
# CRX, sequence (O43186 whole entry): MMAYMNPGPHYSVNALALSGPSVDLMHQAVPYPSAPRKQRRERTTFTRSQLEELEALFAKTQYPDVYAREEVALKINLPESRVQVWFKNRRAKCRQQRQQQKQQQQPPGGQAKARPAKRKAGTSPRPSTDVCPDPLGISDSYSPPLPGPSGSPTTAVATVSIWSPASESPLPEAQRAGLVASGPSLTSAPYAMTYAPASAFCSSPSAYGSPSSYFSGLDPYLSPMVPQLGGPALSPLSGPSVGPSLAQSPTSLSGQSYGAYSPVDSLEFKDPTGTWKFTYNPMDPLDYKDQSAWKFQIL
# HSF1, sequence (Q00613 whole entry): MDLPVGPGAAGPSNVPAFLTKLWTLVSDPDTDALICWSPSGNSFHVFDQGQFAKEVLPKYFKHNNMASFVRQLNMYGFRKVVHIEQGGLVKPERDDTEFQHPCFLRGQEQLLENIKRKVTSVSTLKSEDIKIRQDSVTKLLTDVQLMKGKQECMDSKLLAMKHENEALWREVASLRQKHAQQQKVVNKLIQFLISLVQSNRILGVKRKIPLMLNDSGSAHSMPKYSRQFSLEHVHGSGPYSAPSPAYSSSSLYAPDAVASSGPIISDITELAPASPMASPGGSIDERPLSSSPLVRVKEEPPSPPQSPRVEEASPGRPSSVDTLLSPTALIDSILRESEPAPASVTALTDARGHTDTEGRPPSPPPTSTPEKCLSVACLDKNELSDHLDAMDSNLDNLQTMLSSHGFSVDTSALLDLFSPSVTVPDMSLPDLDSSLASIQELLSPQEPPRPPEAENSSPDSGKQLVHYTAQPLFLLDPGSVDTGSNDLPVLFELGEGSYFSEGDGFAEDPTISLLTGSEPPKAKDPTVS
sequence,measurement,setting,value
ATCACC,binding signal,FLI1,"1.17 fold enrichment (6-mer frequency, TF over GST control)"
same,binding signal,ELK1,"1.18 fold enrichment (6-mer frequency, TF over GST control)"
same,binding signal,GABPA,"1.13 fold enrichment (6-mer frequency, TF over GST control)"
same,binding signal,ERG,"1.14 fold enrichment (6-mer frequency, TF over GST control)"
same,binding signal,ELF1,"1.19 fold enrichment (6-mer frequency, TF over GST control)"
same,binding signal,EHF,"1.1 fold enrichment (6-mer frequency, TF over GST control)"
same,binding signal,SPI1,"1.11 fold enrichment (6-mer frequency, TF over GST control)"
same,binding signal,SPIB,"1.03 fold enrichment (6-mer frequency, TF over GST control)"
same,binding signal,ELK3,"1.27 fold enrichment (6-mer frequency, TF over GST control)"
same,binding signal,FEV,"1.09 fold enrichment (6-mer frequency, TF over GST control)"
same,binding signal,ETV5,"1.11 fold enrichment (6-mer frequency, TF over GST control)"
same,binding signal,HSF1,"1.05 fold enrichment (6-mer frequency, TF over GST control)"
same,binding signal,SPIC,"1.1 fold enrichment (6-mer frequency, TF over GST control)"
same,binding signal,ELF4,"1.22 fold enrichment (6-mer frequency, TF over GST control)"
same,binding signal,ELK4,"1.07 fold enrichment (6-mer frequency, TF over GST control)"
same,binding signal,ETV2,"1.03 fold enrichment (6-mer frequency, TF over GST control)"
same,binding signal,ELF3,"1.17 fold enrichment (6-mer frequency, TF over GST control)"
same,binding signal,CRX,"1.14 fold enrichment (6-mer frequency, TF over GST control)"
same,binding signal,ETV1,"1.1 fold enrichment (6-mer frequency, TF over GST control)"
